The values below come from the supplement of paper PMC10037445.

For assay [1], the system named is RAW-Dual. Description: NF-kB SEAP reporter activity, fold change vs agonist alone; higher = enhanced NF-kB activity. In a few lines: (§1)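 Library stock was pin-tooled at 50 nL into 384-well plates of RAW-Dual macrophages (50,000 cells/well, DMEM), followed 1 h later by a PRR agonist, and the cells were kept at 37 °C, 5% CO2. Supernatant collected after 20 hours was read for IRF by QuantiLuc luminescence and for NF-κB by QuantiBlue absorbance at 620 nm. Reporter activity is fold change over agonist-alone wells, and a well counted as cytotoxic when its IncuCyte confluency was below 70% of agonist controls in both mask sets.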

The subject of assay [2] is RAW-Dual. In words: NF-kB SEAP reporter activity, fold change vs agonist alone; cytotoxicity flag (confluency mask): not cytotoxic; higher = enhanced NF-kB activity. A digest of the protocol:
as §1

In assay [3] the test system is RAW-Dual. In words: NF-kB SEAP reporter activity, fold change vs agonist alone; cytotoxicity flag (confluency mask): cytotoxic (confluency <70% of control); higher = enhanced NF-kB activity. A digest of the protocol: as §1
Where [4] appears, read: library stock concentration (final ~1000-fold dilution): 10 mM, cytotoxicity flag (confluency mask): not cytotoxic, agonist: Imiquimod (TLR7) […].
Setting [5] is: library stock concentration (final ~1000-fold dilution): 10 mM, cytotoxicity flag (confluency mask): not cytotoxic, agonist: MPLA (TLR4) […].
The mark [6] stands for this setting: agonist: ODN 1826 (TLR9) 0.5 ug/mL.
[7] abbreviates: agonist: Pam2CSK4 (TLR2/6) 0.1 ug/mL.
Where [8] appears, read: agonist: Pam3CSK4 (TLR2/1) 0.1 ug/mL.
Where [9] appears, read: library stock concentration (final ~1000-fold dilution): 10 mM, cytotoxicity flag (confluency mask): cytotoxic (confluency <70% of control), agonist: MPLA (TLR4) […].
The mark [10] stands for this setting: library stock concentration (final ~1000-fold dilution): 10 mM, cytotoxicity flag (confluency mask): cytotoxic (confluency <70% of control), agonist: Imiquimod (TLR7) […].

Over roughly 2,900 compounds, “NF-kB SEAP reporter activity, fold change vs agonist alone” has its median near 0.99; the highest 2% begin near 2.6. Many of the other results were omitted from the sample, so the highest values are more common in it than they were.

For the compound `CCCCCCCCCC(=O)NC(Cc1c[nH]c2ccccc12)C(=O)NC(CC(N)=O)C(=O)NC(CC(=O)O)C(=O)NC1C(=O)NCC(=O)NC(CCCN)C(=O)NC(CC(=O)O)C(=O)NC(C)C(=O)NC(CC(=O)O)C(=O)NCC(=O)NC(CO)C(=O)NC(C(C)CC(=O)O)C(=O)NC(CC(=O)c2ccccc2N)C(=O)OC1C` (configuration not stated), the “NF-kB SEAP reporter activity” value in the assay on RAW-Dual [1] (setting [4]) came out at 0.826; with RAW-Dual [1] (setting [5]) it was 0.855.

Turning to `CC(=O)OC(CC=C(C)C)C1=CC(=O)c2c(O)ccc(O)c2C1=O` (configuration not stated), the “NF-kB SEAP reporter activity” value with RAW-Dual [1] (library stock concentration (final ~1000-fold dilution): 2 mM, cytotoxicity flag (confluency mask): not cytotoxic, agonist: Imiquimod (TLR7) […]) came to 0.978; with RAW-Dual [1] (library stock concentration (final ~1000-fold dilution): 2 mM, cytotoxicity flag (confluency mask): not cytotoxic, agonist: MPLA (TLR4) […]), 0.978.

Consider `CC(=O)OC(CC=C(C)C)C1=CC(=O)c2c(O)ccc(O)c2C1=O` (configuration not stated) (library stock concentration (final ~1000-fold dilution): 2 mM), for which the “NF-kB SEAP reporter activity” value came to 0.479 with RAW-Dual [2] (agonist: LPS (TLR4) 0.1 ug/mL), 0.647 in the assay on RAW-Dual [2] (setting [6]), 0.257 with RAW-Dual [2] (setting [7]) and 0.408 in the assay on RAW-Dual [2] (setting [8]).

Take `O=c1cc(-c2ccccc2)oc2c1ccc1ccccc12` (library stock concentration (final ~1000-fold dilution): 10 mM): the “NF-kB SEAP reporter activity” value in the assay with RAW-Dual [2] (agonist: LPS (TLR4) 0.1 ug/mL) is 0.691; in the assay with RAW-Dual [2] (setting [6]) it was 0.933; in the assay on RAW-Dual [2] (setting [7]), 0.846; with RAW-Dual [2] (setting [8]), 0.982.

On to `O=c1cc(-c2ccccc2)oc2c1ccc1ccccc12`, for which the “NF-kB SEAP reporter activity” value with RAW-Dual [1] (setting [5]) worked out at 1.2.

With `C#CCNC1CCc2ccccc21` (configuration not stated), the “NF-kB SEAP reporter activity” value in the assay with RAW-Dual [1] (setting [4]) was 0.916; with RAW-Dual [1] (setting [5]), 1.14.

Regarding `C#CCNC1CCc2ccccc21` (configuration not stated) (library stock concentration (final ~1000-fold dilution): 10 mM), the “NF-kB SEAP reporter activity” value with RAW-Dual [2] (agonist: LPS (TLR4) 0.1 ug/mL) was 1.06; in the assay with RAW-Dual [2] (setting [6]), 0.931; with RAW-Dual [2] (setting [7]), 1.04; with RAW-Dual [2] (setting [8]), 1.08.

Consider `O=C1Nc2ccc(Cl)cc2C(C#CC2CC2)(C(F)(F)F)O1` (configuration not stated), for which the “NF-kB SEAP reporter activity” value in the assay on RAW-Dual [1] (setting [9]) was found to be 0.748.

As to `O=C1Nc2ccc(Cl)cc2C(C#CC2CC2)(C(F)(F)F)O1` (configuration not stated) (library stock concentration (final ~1000-fold dilution): 10 mM), the “NF-kB SEAP reporter activity” value with RAW-Dual [3] (agonist: LPS (TLR4) 0.1 ug/mL) stood at 0.632; in the assay on RAW-Dual [3] (setting [6]), 0.547; in the assay on RAW-Dual [3] (setting [7]), 0.614; in the assay with RAW-Dual [3] (setting [8]), 0.542.

Take `CCCC(NC1CCc2cc(F)cc(F)c2C1)C(=O)Nc1cn(C(C)(C)CNCC(C)(C)C)cn1` (configuration not stated): the results for the “NF-kB SEAP reporter activity” value with RAW-Dual [1] (setting [4]) and in the assay with RAW-Dual [1] (setting [5]) were 0.373 and 0.669, respectively.

Consider `CCCC(NC1CCc2cc(F)cc(F)c2C1)C(=O)Nc1cn(C(C)(C)CNCC(C)(C)C)cn1` (configuration not stated) (library stock concentration (final ~1000-fold dilution): 10 mM), for which the “NF-kB SEAP reporter activity” value in the assay on RAW-Dual [2] (agonist: LPS (TLR4) 0.1 ug/mL) was 0.636; with RAW-Dual [2] (setting [6]), 0.316; with RAW-Dual [2] (setting [7]) it was 0.723; in the assay with RAW-Dual [2] (setting [8]) it was 0.298.

For the compound `CC(=O)NC(CC(C)C)C(=O)NC(CC(C)C)C(=O)NC(C=O)CCCNC(=N)N` (configuration not stated) (library stock concentration (final ~1000-fold dilution): 10 mM), the “NF-kB SEAP reporter activity” value with RAW-Dual [2] (agonist: LPS (TLR4) 0.1 ug/mL) amounted to 1.01; in the assay with RAW-Dual [2] (setting [6]), 1.02; in the assay on RAW-Dual [2] (setting [7]), 1.08; with RAW-Dual [2] (setting [8]), 1.15.

As for `CC(=O)NC(CC(C)C)C(=O)NC(CC(C)C)C(=O)NC(C=O)CCCNC(=N)N` (configuration not stated), the “NF-kB SEAP reporter activity” value in the assay on RAW-Dual [1] (setting [4]) turned out to be 0.983; in the assay on RAW-Dual [1] (setting [5]), 1.09.

Take `CN1C2=C3N=c4ccccc4=C3CCN2C(=O)c2ccccc21` (library stock concentration (final ~1000-fold dilution): 10 mM): the “NF-kB SEAP reporter activity” value in the assay with RAW-Dual [2] (agonist: LPS (TLR4) 0.1 ug/mL) came out at 1.05; in the assay on RAW-Dual [2] (setting [6]), 0.339; with RAW-Dual [2] (setting [7]) it was 0.824; in the assay on RAW-Dual [2] (setting [8]) it was 1.1.

With `CN1C2=C3N=c4ccccc4=C3CCN2C(=O)c2ccccc21`, the “NF-kB SEAP reporter activity” value is 1.62 with RAW-Dual [1] (setting [4]) and 1.83 in the assay on RAW-Dual [1] (setting [5]).

In the case of `Cc1cc2c(C(N)=O)cccc2n1-c1nc2c(c(NCc3ccccc3)n1)COCC2` (library stock concentration (final ~1000-fold dilution): 10 mM), the “NF-kB SEAP reporter activity” value with RAW-Dual [3] (agonist: LPS (TLR4) 0.1 ug/mL) amounted to 0.298; with RAW-Dual [3] (setting [6]), 0.325; in the assay with RAW-Dual [3] (setting [7]), 0.0795; in the assay on RAW-Dual [3] (setting [8]), 0.159.

Turning to `Cc1cc2c(C(N)=O)cccc2n1-c1nc2c(c(NCc3ccccc3)n1)COCC2`, the figures for the “NF-kB SEAP reporter activity” value in the assay on RAW-Dual [1] (setting [10]) and in the assay on RAW-Dual [1] (setting [9]) were 0.297 and 0.302, respectively.

Consider `CC(C)=CCC[C@](C)(O)[C@H]1CC[C@]2(C)[C@@H]3CCC4C(C)(C)[C@@H](O)CC[C@]4(C)[C@H]3C[C@@H](O)[C@@]12C` (some centres not stated) (library stock concentration (final ~1000-fold dilution): 10 mM), for which the “NF-kB SEAP reporter activity” value in the assay with RAW-Dual [2] (agonist: LPS (TLR4) 0.1 ug/mL) is 1.41; in the assay with RAW-Dual [2] (setting [6]), 0.693; with RAW-Dual [2] (setting [7]), 0.848; in the assay with RAW-Dual [2] (setting [8]), 0.882.

On to `CC(C)=CCC[C@](C)(O)[C@H]1CC[C@]2(C)[C@@H]3CCC4C(C)(C)[C@@H](O)CC[C@]4(C)[C@H]3C[C@@H](O)[C@@]12C` (some centres not stated), for which the “NF-kB SEAP reporter activity” value was found to be 0.934 in the assay on RAW-Dual [1] (setting [4]) and 1.14 in the assay with RAW-Dual [1] (setting [5]).

On to `O=c1cc(-c2ccc(O)cc2)oc2c(C3OCC(O)C(O)C3O)c(O)c(C3OC(CO)C(O)C(O)C3O)c(O)c12` (configuration not stated) (library stock concentration (final ~1000-fold dilution): 10 mM), for which the “NF-kB SEAP reporter activity” value in the assay with RAW-Dual [2] (agonist: LPS (TLR4) 0.1 ug/mL) amounted to 1.45; in the assay with RAW-Dual [2] (setting [6]) it was 1.03; in the assay on RAW-Dual [2] (setting [7]) it was 1.08; with RAW-Dual [2] (setting [8]), 1.08.

For `O=c1cc(-c2ccc(O)cc2)oc2c(C3OCC(O)C(O)C3O)c(O)c(C3OC(CO)C(O)C(O)C3O)c(O)c12` (configuration not stated), the “NF-kB SEAP reporter activity” value worked out at 1.02 in the assay on RAW-Dual [1] (setting [4]) and 1.05 in the assay with RAW-Dual [1] (setting [5]).

On to `CCn1cc(-c2cccc(C(F)(F)F)c2)c2sc(C(=N)NC3CCS(=O)(=O)CC3)cc2c1=O` (library stock concentration (final ~1000-fold dilution): 10 mM), for which the “NF-kB SEAP reporter activity” value in the assay on RAW-Dual [3] (agonist: LPS (TLR4) 0.1 ug/mL) amounted to 3.13; in the assay on RAW-Dual [3] (setting [6]) it was 0.721; in the assay on RAW-Dual [3] (setting [7]) it was 1.15; in the assay with RAW-Dual [3] (setting [8]), 1.12.

With `CCn1cc(-c2cccc(C(F)(F)F)c2)c2sc(C(=N)NC3CCS(=O)(=O)CC3)cc2c1=O`, the “NF-kB SEAP reporter activity” value with RAW-Dual [1] (setting [10]) turned out to be 1.33; with RAW-Dual [1] (setting [9]), 2.16.

Regarding `CCCNC(=O)C1OC1C(=O)NC(C(=O)N1CCCC1C(=O)OC)C(C)CC` (configuration not stated) (library stock concentration (final ~1000-fold dilution): 10 mM), the “NF-kB SEAP reporter activity” value stood at 1.06 with RAW-Dual [2] (agonist: LPS (TLR4) 0.1 ug/mL), 0.881 in the assay on RAW-Dual [2] (setting [6]), 0.854 in the assay on RAW-Dual [2] (setting [7]) and 0.799 with RAW-Dual [2] (setting [8]).

On to `CCCNC(=O)C1OC1C(=O)NC(C(=O)N1CCCC1C(=O)OC)C(C)CC` (configuration not stated), for which the “NF-kB SEAP reporter activity” value in the assay on RAW-Dual [1] (setting [4]) came out at 0.821; with RAW-Dual [1] (setting [5]), 1.04.
